Compounds without any hit were thinned out: in the full panel of roughly 83,000, 20% have a hit.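 The endpoint reported here, percent growth, reads 100 for growth as untreated, 0 for no net growth and -100 for all cells dead.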 A number with no mark means an inactive call. Calls of active or inactive are those of the source. Rule for the calls: active = growth percent below 10; inactive = the rest.
The compounds below were run on M14 melanoma (assay: NCI-60 one-dose screen, 48 h (100 = growth as untreated, 0 = no growth, -100 = all killed)). Details: 10 µM unless noted.

| SMILES | growth |
| --- | --- |
| O=C1CCC23OC(c4ccccc4N12)C(O)C(O)C3O (stereo unspecified) | 100% |
| N#Cc1c(NC(=O)c2cccs2)[n+]([O-])c2cc(C(F)(F)F)ccc2[n+]1[O-] | 116% |
| Cc1[nH]c2ncnc(Oc3ccc(NC(=O)Nc4ccc(Cl)c(C(F)(F)F)c4)cc3)c2c1C | 52.1% |
| c1cc(CNC23CC4CC(CC(C4)C2)C3)cc(C[N+](Cc2cccc(CNC34CC5CC(CC(C5)C3)C4)c2)(Cc2cccc(CNC34CC5CC(CC(C5)C3)C4)c2)Cc2cccc(CNC34CC5CC(CC(C5)C3)C4)c2)c1 (stereo unspecified) | 24.3% [42 µM] |
| C[C@H]1[C@H](C)CC[C@]2(C(=O)OCCCC[P+](c3ccccc3)(c3ccccc3)c3ccccc3)CC[C@]3(C)C(=CC[C@@H]4[C@@]5(C)CC[C@H](OC(=O)C(Cl)Cl)C(C)(C)[C@@H]5CC[C@]43C)[C@H]12 | -82.7% (active) |
| O=C(Nc1nc(-c2ccccc2)cs1)c1cc(-c2ccc(Br)cc2)nc2ccccc12 | 75.3% |
